Laboratory results from PubChem BioAssay (NCI).
About 83,000 compounds went through this panel and 20% of them were active in at least one assay; those are over-represented in the sample as a whole.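 Note: values are percent growth. 100 is the growth of untreated cells, values between 100 and 0 indicate rising inhibition; between -100 and 0 indicates cell death.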 Calls of active or inactive are those of the source. The calls were made as follows: active = growth percent below 10; inactive = the rest.

How the values were obtained:
Assay in all cases: NCI-60 one-dose screen, 48 h (100 = growth as untreated, 0 = no growth, -100 = all killed)
Settings in all cases: 10 µM unless noted
[1] = system: DU-145 prostate
[2] = system: K-562 leukemia
[3] = system: MALME-3M melanoma
[4] = system: MDA-MB-231 breast
[5] = system: RXF 393 renal
[6] = system: SF-268 CNS
[7] = system: SF-295 CNS
[8] = system: SF-539 CNS
[9] = system: UACC-257 melanoma
[10] = system: M14 melanoma
[11] = system: HCT-15 colon
[12] = system: HT29 colon
[13] = system: SNB-75 CNS
[14] = system: SNB-19 CNS
[15] = system: U251 CNS
[16] = system: PC-3 prostate
[17] = system: SK-MEL-5 melanoma
[18] = system: UACC-62 melanoma
[19] = system: LOX IMVI melanoma
[20] = system: SK-MEL-28 melanoma

Measured: growth

COc1ccc2c(c1)/C(=C/c1c(-c3cc(OC)c(OC)c(OC)c3Br)nc3sccn13)C(=O)N2
inactive: [1] 114% | [2] 76% | [3] 62.1% | [4] 81.4% | [5] 118% | [6] 116% | [7] 105% | [8] 95.3% | [9] 110% | [10] 115% | [11] 109% | [12] 103% | [13] 109% | [14] 106% | [15] 93.4% | [16] 82.6% | [17] 83.1% | [18] 69.2% | [19] 64.7% | [20] 123%

COc1cc2c(cc1OCCCCC(=O)Nc1ccc(-c3nc4ccccc4s3)cc1)N=C[C@@H]1CCCN1C2=O
inactive: [4] 14.7% | [7] 18.3% | [11] 10.6% | [14] 14.1%
active: [1] 3.12% | [2] -17.6% | [3] -80.2% | [5] -83% | [6] 7.56% | [8] -46.6% | [9] -47.1% | [10] -59.3% | [12] -9.12% | [13] -67.7% | [15] 7.5% | [16] -4.92% | [17] -99.3% | [18] -70.9% | [19] 1.99% | [20] -44%

O=C(N/N=C1\SCC(=O)N1c1ccccc1)c1cc(-c2cc3ccccc3o2)nn1-c1ccccc1
inactive: [1] 109% | [2] 90.6% | [3] 94% | [4] 91.9% | [5] 101% | [6] 103% | [7] 104% | [8] 104% | [9] 107% | [10] 110% | [11] 106% | [12] 107% | [13] 101% | [14] 104% | [15] 103% | [16] 86.9% | [17] 101% | [18] 134% | [19] 107% | [20] 110%

O=C1c2ccccc2OC=C(c2ccccc2)N1CCCCN1CCCCC1
inactive: [1] 48.6% | [2] 15.6% | [3] 67.8% | [4] 73.8% | [5] 95.7% | [6] 55.5% | [7] 79.3% | [8] 95.7% | [9] 66.7% | [10] 68% | [11] 86.2% | [12] 13.6% | [13] 76.1% | [14] 50.7% | [15] 30.3% | [16] 23.3% | [17] 84.5% | [18] 69.1% | [19] 54.5% | [20] 87.3%

Cc1ccccc1C[P+](c1ccccc1)(c1ccccc1)c1ccccc1
active: [3] 5.05% | [9] -1.88% | [13] 9.33% | [17] -23.2%
inactive: [1] 32.4% | [2] 22.4% | [4] 46.3% | [5] 50.4% | [6] 16.7% | [7] 25.2% | [8] 33.6% | [10] 29.2% | [11] 107% | [12] 10.5% | [14] 28.7% | [15] 16.4% | [16] 14.5% | [18] 18.8% | [19] 14.7% | [20] 27.2%

COc1cc2c(cc1OC)-c1c(oc3c4c(ccc3c1=O)OC(C)(C)C=C4)CO2
inactive: [1] 90.9% | [2] 39.9% | [3] 93.2% | [4] 81.5% | [5] 96.9% | [6] 79.4% | [7] 51.7% | [8] 83.5% | [9] 54.8% | [10] 83.1% | [11] 82.8% | [12] 89.5% | [13] 75.8% | [14] 75.5% | [15] 88.6% | [16] 75.1% | [17] 23.8% | [18] 61.1% | [19] 63% | [20] 93.8%

NC(=S)NNC1CCCCC1
inactive: [1] 109% | [2] 87.6% | [3] 97.3% | [4] 92.1% | [5] 107% | [6] 97.4% | [7] 96.4% | [8] 96.4% | [9] 80.1% | [10] 98.4% | [11] 99.7% | [12] 94.4% | [13] 91.5% | [14] 101% | [15] 93.6% | [16] 87.7% | [17] 95.1% | [18] 95.7% | [19] 97.6% | [20] 111%
